{"source": "PubChem BioAssay AID651814", "about": "(National Center for Advancing Translational Sciences (NCATS), 2012)", "note": "Where “and” joins values, the source holds several entries; their conditions need not be identical. Identical values can stand only once. The whole screen tested about 2,100 compounds, of which about 590 (28%) were called active. Inconclusive results (about 42%) are left out. This is one part of the list. A number with no mark means an inactive call. Calls follow the shape of the dose curve; as a rule, active = well fitted inhibition curve with a large enough effect; inconclusive = small, poorly fitted or top-dose-only effect; inactive = flat fitted curve, though single readings scatter."}
{"target": "DNA dC->dU-editing enzyme APOBEC-3F (Homo sapiens) (UniProt Q8IUX4)", "sequence (Q8IUX4 whole entry, looked up)": "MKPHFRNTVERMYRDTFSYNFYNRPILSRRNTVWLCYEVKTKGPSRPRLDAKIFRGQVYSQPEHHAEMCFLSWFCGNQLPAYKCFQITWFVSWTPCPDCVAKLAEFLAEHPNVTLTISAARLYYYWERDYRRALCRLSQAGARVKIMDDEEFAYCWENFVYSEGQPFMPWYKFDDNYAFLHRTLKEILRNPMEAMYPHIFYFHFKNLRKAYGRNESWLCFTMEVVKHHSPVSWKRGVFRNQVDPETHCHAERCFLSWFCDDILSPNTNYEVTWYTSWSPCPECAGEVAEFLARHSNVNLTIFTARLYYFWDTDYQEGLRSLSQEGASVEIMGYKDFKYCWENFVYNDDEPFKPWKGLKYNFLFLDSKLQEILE", "assay": "qHTS for inhibitors of Vif-A3F interactions: Cherry picks; also: nearly all actives have a fitted effect of over 70% in size; also: potency is read from the fitted curve at half-maximal effect;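 as to max response: % of control where 0% means no effect; active compounds raise eYFP fluorescence by blocking Vif-driven A3F loss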", "conditions": "HeLa A3F-eYFP + Vif (tagged APOBEC3F with the HIV-1 protein that degrades it), eYFP fluorescence, 24 h", "summary_of_the_method": "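HeLa cells stably expressing A3F-eYFP plus Vif, cultured overnight, then exposed to compounds at several concentrations for 24 h at 37 deg C. Reduced Vif-driven degradation read as rising eYFP fluorescence (488 nm ex/500-530 nm em) by laser-scanning cytometry; MG132 as positive control.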", "units": {"max response": "%"}}
{"molecule": "CC1C/C(=N\\NC(N)=S)c2cc(Cl)ccc2S1", "note": "(configuration not stated)", "max response": -5.07}
{"molecule": "CN(C)c1ccccc1-c1cc(NC=O)c2ncc(-c3cccc(C(F)(F)F)c3)n2c1", "Potency": "15.8 µM (active)"}
{"molecule": "Nc1c(C(=O)Nc2nc3ccccc3s2)sc2nc(-c3cccs3)ccc12", "Potency": "20.6 µM (active)"}
{"molecule": "CC(=O)Nc1cccc(-c2ccnc3c2CC(C)(C(=O)Nc2cccc(C(C)=O)c2)O3)c1", "note": "(configuration not stated)", "max response": -22.1}
{"molecule": "COc1ccc(NC(=O)c2sc3nc4c(cc3c2N)CN(Cc2ccccc2)CC4)c(OC)c1", "Potency": "20.6 µM (active)"}
{"molecule": "CCOc1ccc(C2CC(c3c(O)c4ccccc4oc3=O)=NN2c2ccccc2)cc1OC", "note": "(configuration not stated)", "Potency": "13 µM (active)"}
{"molecule": "Cc1cc(/C=C2\\SC(=S)N(C)C2=O)c(C)n1-c1ccccc1O", "Potency": "20.6 µM (active)"}
{"molecule": "Clc1ccccc1C1CC(c2ccccc2)=Nc2ccccc2N1", "note": "(configuration not stated)", "max response": -7.9}
{"molecule": "CCC(=Nc1ccccc1O)C1=C(O)CC(c2ccccc2)CC1=O", "note": "(configuration not stated)", "max response": -8}
{"molecule": "Nc1c(C(=O)Nc2ccc(F)cc2)sc2nc(-c3cccs3)cc(C(F)(F)F)c12", "Potency": "1.64 µM (active)"}
{"molecule": "CS(=O)(=O)N(CC(=O)N1CCN(Cc2ccccc2)CC1)c1ccccc1F", "max response": 0.272}
{"molecule": "Cc1ccc(F)c(S(=O)(=O)NC(=O)C2(C)CCN2C(=O)Cc2ccc(Cl)cc2Cl)c1", "note": "(configuration not stated)", "max response": 0.983}
{"molecule": "Nc1nc2n[nH]nc2c(=O)[nH]1", "Potency": "6.51 µM (active) and 3.53 µM (active)"}
{"molecule": "O=c1c2ccccc2nc(/C=C/c2ccc([N+](=O)[O-])o2)n1CCCO", "Potency": "3.26 µM (active)"}
{"molecule": "CCOC(=O)N1CCc2c(sc3c2C(=O)NC(c2ccc(N(C)C)cc2)N3)C1", "note": "(configuration not stated)", "Potency": "20.6 µM (active)"}
{"molecule": "N#CCSc1ccccc1NC(=O)COC(=O)CCNC(=O)c1ccc([N+](=O)[O-])cc1", "max response": -12}
{"molecule": "Cc1cc2nc(SCCOC(=O)Nc3cccc(Cl)c3)nc(C)c2cc1C", "max response": 3.73}
{"molecule": "CCN(CC)c1nc2ccccc2nc1C(C#N)C(=O)NCCc1ccccc1", "note": "(configuration not stated)", "Potency": "3.66 µM (active)"}
{"molecule": "Cn1c2ccccc2c2ccc3c(c21)C(=O)C=CC3=O", "max response": 5.63}
{"molecule": "CN(C)S(=O)(=O)c1ccc2c(c1)/C(=C/c1cc3c([nH]1)CCCC3)C(=O)N2", "Potency": "2.23 µM (active)"}
{"molecule": "Cc1c(N/N=C(\\C#N)C(=O)c2ccc(Cl)cc2)c(=O)n(-c2ccccc2)n1C", "max response": -12.8}
{"molecule": "CCOC(=O)c1ccc(NC(=O)CSc2nc(-c3ccc(F)cc3)cc(C(F)(F)F)c2C#N)cc1", "Potency": "18.4 µM (active)"}
{"molecule": "O=C(N=c1ccn(-c2nc3ccccc3nc2NS(=O)(=O)c2ccccc2)cc1)c1cccs1", "max response": -18.4}
{"molecule": "CCOC(=O)c1ccc(NC(=O)Cn2ncc(Cl)c(Cl)c2=O)cc1", "max response": -29.1}
{"molecule": "C/C(=N\\Nc1nc(C)cc(-c2ccccc2)n1)c1ccc(F)cc1", "max response": -6.16}
{"molecule": "Cc1cc(NC(=O)Nc2nnc(N(C)Cc3ccccc3)s2)ccc1Br", "max response": -0.38}
{"molecule": "CC(=O)c1cc(NC(=O)c2ccc(C)cc2)c(=O)oc1/C=C/N(C)C", "Potency": "20.6 µM (active)"}
{"molecule": "CCOC(=O)C1=C(Cc2ccc(Cl)cc2)C(=O)c2ccccc2C1=O", "Potency": "16.4 µM (active)"}
{"molecule": "Cc1cc(C)c2nc(SCC(=O)N3CC(=O)Nc4ccccc43)c(C#N)cc2c1", "Potency": "3.96 µM (active)"}
{"molecule": "Cc1ccc2nc(-c3ccccn3)c(Nc3ccccc3C)n2c1", "max response": -2.29}
{"molecule": "COc1ccc(C(=O)Nc2ccc3c(c2)N(C)C(=O)c2ccccc2S3)cc1OC", "max response": -28.4}
{"molecule": "Nc1c(C(=O)N/N=C/c2ccccc2Cl)oc2nc(-c3ccccc3)cc(-c3ccco3)c12", "Potency": "2.91 µM (active)"}
{"molecule": "CCOc1ncccc1C(=O)OCc1ccc(C(=O)OC)cc1", "max response": -26.7}
{"molecule": "Cc1ccc(NC(=O)/C=C/c2ccc([N+](=O)[O-])s2)c(C)c1", "Potency": "5.17 µM (active)"}
{"molecule": "O=S(=O)(Nc1nc2ccccc2nc1N1CCN(c2ccccn2)CC1)c1ccc(Cl)cc1", "Potency": "18.4 µM (active)"}
{"molecule": "O=[N+]([O-])c1ccc(N/N=C/c2c[nH]c3ccccc23)c(S(=O)(=O)Nc2ccc(Cl)cc2)c1", "Potency": "18.4 µM (active)"}
{"molecule": "CCN(CC)c1ccc(NC(=O)CSc2nc(C3CC3)nc3ccccc23)cc1C", "max response": -22.1}
{"molecule": "CC12CC3CC(C)(C1)CC(C(=O)NC(=S)N1CCOCC1)(C3)C2", "max response": 4.69}
{"molecule": "CNC(=S)N/N=C(\\C)c1ccc(Cl)s1", "max response": -3.1}
{"molecule": "CC1(C(=O)Nc2ccc3c(c2)OCO3)Cc2c(-c3ccccc3)ccnc2O1", "note": "(configuration not stated)", "max response": -25.3}
{"molecule": "CC(C)(C)C(=O)c1sc2nc(-c3cccs3)cc(C(F)(F)F)c2c1N", "Potency": "1.03 µM (active)"}
{"molecule": "COc1cc(-c2nc3ccc(C)cn3c2NCc2ccccc2)ccc1SC1CCCCC1", "max response": -8.35}
{"molecule": "CC1CCN(c2ccc3c(c2)S(=O)(=O)c2cccc(C(=O)NCc4cccc(F)c4)c2C3=O)CC1", "Potency": "14 µM (active)"}
{"molecule": "CCCCN1C(=O)/C(=C/C=C2\\Oc3ccccc3N2CC)SC1=S", "max response": -1.16}
{"molecule": "CN(Cc1cnn(Cc2ccccc2)c1)C(=O)c1cccc(S(=O)(=O)N2CCOCC2)c1", "max response": -22}
{"molecule": "Cc1cccc(C(=O)NC(=S)N2CCc3ccccc3C2)c1", "max response": 0.715}
{"molecule": "CCOC(=O)c1cc(-c2ccccc2C)n(CC2CC(c3ccc(OC)cc3)=NO2)n1", "note": "(configuration not stated)", "max response": 6}
{"molecule": "Cc1cc2nc3s/c(=C/c4ccc(-c5ccccc5C(=O)O)o4)c(=O)n3c2cc1C", "Potency": "20.6 µM (active)"}
{"molecule": "Cc1ccc(C2C(C(=O)c3cccs3)=C(O)C(=O)N2c2nnc(C)s2)cc1", "note": "(configuration not stated)", "Potency": "19.8 µM (active)"}
{"molecule": "COc1ccc2c(c1)c(/C=C/c1cc[n+](C)cc1)cn2C", "Potency": "2.23 µM (active)"}
{"molecule": "CCCc1nc2c(C)cc(Br)cn2c1Cc1ccccc1", "max response": -22.2}
{"molecule": "Cc1sc2nc(SCC(=O)N3CCOCC3)[nH]c(=O)c2c1-c1ccccc1", "max response": -2.85}
{"molecule": "CCC(C)Sc1ccc(-c2nc3cc(C)ccn3c2NC2CCCCC2)cc1", "note": "(configuration not stated)", "max response": -4.06}
{"molecule": "Cc1c(N=C2N=C(NC(=O)c3cccs3)c3ccccc32)c(=O)n(-c2ccccc2)n1C", "Potency": "15.8 µM (active)"}
{"molecule": "Cc1ccnc(N/C=C(\\C#N)c2nc(-c3cccc(Br)c3)cs2)c1", "Potency": "11.2 µM (active)"}
{"molecule": "Cc1c2ccccc2nc2c(F)c(NC(C)C)c(F)c(F)c12", "Potency": "6.51 µM (active)"}
{"molecule": "O=C(OCC12CC3CC(CC(C3)C1)C2)c1ccc(NCc2cc(O)ccc2O)cc1", "max response": -19.8}
{"molecule": "C=CCOC(=O)C1=C(C)Nc2nnnn2C1c1cccs1", "note": "(configuration not stated)", "max response": -1.29}
{"molecule": "CCCCN1C(=O)/C(=C/C=C2/CC(C)(C)CN2C)SC1=S", "Potency": "3.96 µM (active)"}
{"molecule": "COC(=O)c1cc(Nc2nc3ccccc3nc2NS(=O)(=O)c2ccc(C)cc2)ccc1Cl", "max response": -5.41}
{"molecule": "CN(C)c1ccc(/C=C/c2ccncc2)cc1", "max response": -29.1}
{"molecule": "Nc1c(C(=O)Nc2nccs2)sc2nc(-c3cccs3)cc(C(F)(F)F)c12", "Potency": "8.86 µM (active)"}
{"molecule": "CS(=O)(=O)Nc1ccc(C2=NN(S(=O)(=O)c3ccccc3)C(c3cccs3)C2)cc1", "note": "(configuration not stated)", "max response": -22.9}
{"molecule": "O=C(c1ccccc1)C1C(=O)c2ccccc2C1=O", "max response": 2.89}
{"molecule": "CS(=O)(=O)Nc1ccc(C2=NN(S(C)(=O)=O)C(c3ccc4c(c3)OCO4)C2)cc1", "note": "(configuration not stated)", "Potency": "17.7 µM (active)"}
{"molecule": "CCCN1CCc2c(sc(NC(=O)c3ccc(S(=O)(=O)N(C)c4ccccc4)cc3)c2C(=O)NC)C1", "Potency": "23.1 µM (active)"}
{"molecule": "CCN(CC)c1ccc2cc(-c3nc(-c4cccs4)no3)c(=O)oc2c1", "Potency": "2.06 µM (active)"}
{"molecule": "COc1ccc(-c2nc3c4ccccc4ccn3c2Cc2ccsc2)cc1OC", "max response": -2.92}
{"molecule": "COc1ccc(OC)c(NC(=O)Cn2cnc3onc(-c4ccc(Cl)cc4)c3c2=O)c1", "max response": -18}
{"molecule": "Nc1c(C(=O)c2ccccc2)sc2snc(SCC(=O)c3ccccc3)c12", "Potency": "17.7 µM (active)"}
{"molecule": "Fc1ccc2nc3[nH]c4ccccc4c3nc2c1", "Potency": "0.994 µM (active)"}
{"molecule": "C[N+](C)(C)CCC(=O)N1C/C(=C/c2ccccc2)C(=O)/C(=C\\c2ccccc2)C1", "max response": -12.6}
{"molecule": "COC(=O)c1sc2cc([N+](=O)[O-])cc(SCC(C)C)c2c1N", "Potency": "13 µM (active)"}
{"molecule": "CCOC(=O)c1csc(NC(=O)c2cc(-c3ccccn3)nc3ccccc23)n1", "max response": -1.96}
{"molecule": "COc1ccc(OCCCC(=O)N2CCN(S(=O)(=O)c3cccc(F)c3)CC2)cc1", "max response": -3.23}
{"molecule": "CC(C)(C)C(=O)Nc1sc2c(c1C#N)CCN(Cc1ccccc1)C2", "max response": -17.1}
{"molecule": "O=C1/C(=C/c2ccc([N+](=O)[O-])cc2)Oc2cc(O)ccc21", "max response": -5.76}
{"molecule": "CCCC1=[N+](CC(=O)c2ccc(Br)cc2)CCn2cccc21", "max response": -4.77}
{"molecule": "CC(C)(C)NC(=S)N/N=C\\c1ccc(-c2ccc([N+](=O)[O-])cc2)o1", "Potency": "14.6 µM (active)"}
{"molecule": "N#CCSc1ccccc1NC(=O)COc1ccc(-c2nnco2)cc1", "Potency": "17.7 µM (active)"}
{"molecule": "N#C/C(N=Nc1ccccc1O)=N\\Nc1ccccc1O", "Potency": "14.6 µM (active)"}
{"molecule": "N#C/C(=C/c1ccc(N2CCOCC2)o1)c1ccc(Cl)cc1", "Potency": "4.61 µM (active)"}
{"molecule": "CNC(=O)C(Sc1nc(C)nc2c1oc1ccccc12)C(C)=O", "note": "(configuration not stated)", "max response": -18.1}
{"molecule": "Cc1ccc(/C=N/NC(=O)CCCOc2ccc(Cl)cc2Cl)cc1", "max response": -27.3}
{"molecule": "Cc1ccc(NC(=S)NC(=O)c2ccc(F)cc2)cc1S(=O)(=O)Nc1cccc(Cl)c1", "max response": -16.8}
{"molecule": "CN1C(=O)N(C)c2ccc(C=O)c3cccc1c23", "max response": -1.54}
{"molecule": "CN(C)c1ccc(Nc2nc3ccccc3n3nnnc23)cc1", "max response": -2.05}
{"molecule": "CCC[N+](C)(C)c1ccc(/C=C/c2ccncc2)cc1", "Potency": "2.31 µM (active)"}
{"molecule": "O=[N+]([O-])c1ccc(N/N=C\\c2cccn2-c2ccccc2)nc1", "Potency": "14 µM (active)"}
{"molecule": "CSc1nc(Sc2ccccc2Cl)c2ccccc2n1", "max response": -25.9}
{"molecule": "Cc1c(C(=O)Nc2cnccn2)oc2ccccc12", "max response": -18.9}
{"molecule": "Cc1ccc(C)c(NC(=O)Cn2cc(S(=O)(=O)Cc3cccc(Cl)c3)c3ccccc32)c1", "Potency": "8.2 µM (active)"}
